# Assay results: PubChem BioAssay
# The source made the active and inactive calls.
# Experiments:
# [1] = adipocyte viability effects, profiling panel, cell-based, 3T3-L1 adipocytes, calcein-AM fluorescence, 48 h, basal (AID 1163); conditions: 3T3-L1 adipocytes viability, higher = more signal
# [2] = HepG2 cell viability effects, profiling panel, calcein-AM fluorescence, 48 h, basal (AID 1164); conditions: higher = more signal
# [3] = MM1S cell viability effects, profiling panel, calcein-AM fluorescence, 48 h, basal (AID 1165); conditions: higher = more signal;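 also: viability of MM1S multiple myeloma cells under basal unstimulated conditions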
# [4] = basal RPMI8226 viability, no added stimulus, profiling panel, cell-based, calcein-AM fluorescence, 48 h, PK04 Diversity Set (AID 1166); conditions: RPMI8226 myeloma viability, higher = more signal;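 also: cells grown under basal conditions without added stimulus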
# [5] = basal HepG2 mitochondrial membrane potential changes, profiling panel, cell-based, JC-1 fluorescence, 24 h, 100 nL compound (AID 1167); conditions: higher = more signal
# [6] = basal 3T3-L1 adipocyte mitochondrial potential changes, profiling panel, cell-based, JC-1 fluorescence, 3T3-L1 adipocytes, 24 h, 100 nL compound (AID 1168); conditions: JC-1 mitochondrial fluorescence, higher = more signal, called active from +8 up or from −8 down
# [7] = basal RPMI8226 mitochondrial membrane potential changes, profiling panel, cell-based, JC-1 fluorescence, 24 h, 100 nL compound (AID 1169); conditions: RPMI8226 myeloma, JC-1 mitochondrial potential fluorescence, higher = more signal
# [8] = basal MM1S mitochondrial membrane potential changes, profiling panel, cell-based, JC-1 fluorescence, 24 h, 100 nL compound (AID 1170); conditions: higher = more signal
# [9] = A549 lung cancer cell viability effects, profiling panel, resazurin fluorescence, 24 h, PK04 Diversity Set (AID 1171); conditions: higher = more signal, called active from +8 up or from −8 down
# [10] = HepG2 liver cancer cell viability effects, profiling panel, resazurin fluorescence, 24 h, PK04 Diversity Set (AID 1172); conditions: higher = more signal
# [11] = basal S. cerevisiae growth modulation, no modifier, primary screen, OD600, strain BY4716, 24 h, basal condition (AID 1173); conditions: OD600, 24 h, higher = more signal, called active from +8 up or from −8 down
# [12] = MM1S myeloma cell viability, profiling panel, resazurin fluorescence, basal, 24 h, PK04 Diversity Set (AID 1174); conditions: higher = more signal, called active from +8 up or from −8 down;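 also: MM1S multiple myeloma cell line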
# [13] = target: Dihydroorotate dehydrogenase (quinone), mitochondrial (Plasmodium falciparum (isolate 3D7)) (UniProt Q08210); assay: PfDHODH enzyme inhibitors, primary screen, biochemical, C-terminal His tag, absorbance 600 nm (AID 1175); conditions: DCIP absorbance 600 nm, higher = more signal, called active from +8 up or from −8 down;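 also: recombinant parasite enzyme with a five histidine tag at its C terminus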
# Dihydroorotate dehydrogenase (quinone), mitochondrial (Plasmodium falciparum (isolate 3D7)), sequence (Q08210 whole entry, looked up): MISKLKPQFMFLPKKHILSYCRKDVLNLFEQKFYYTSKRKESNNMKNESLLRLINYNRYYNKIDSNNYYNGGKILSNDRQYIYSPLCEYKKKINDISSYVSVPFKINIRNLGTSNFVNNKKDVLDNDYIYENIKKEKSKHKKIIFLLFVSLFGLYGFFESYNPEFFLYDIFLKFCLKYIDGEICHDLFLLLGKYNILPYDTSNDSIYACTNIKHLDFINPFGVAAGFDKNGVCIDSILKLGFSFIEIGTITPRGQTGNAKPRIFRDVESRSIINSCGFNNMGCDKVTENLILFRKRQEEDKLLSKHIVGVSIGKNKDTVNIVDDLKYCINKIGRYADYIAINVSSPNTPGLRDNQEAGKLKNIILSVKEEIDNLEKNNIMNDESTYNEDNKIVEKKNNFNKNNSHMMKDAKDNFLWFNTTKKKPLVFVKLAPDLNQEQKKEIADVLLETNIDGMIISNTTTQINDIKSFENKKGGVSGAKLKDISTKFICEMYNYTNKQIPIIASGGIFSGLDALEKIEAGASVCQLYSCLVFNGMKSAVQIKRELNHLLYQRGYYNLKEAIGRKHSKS
# [14] = S. cerevisiae RM11-1a growth modifiers, primary screen, strain RM11-1a, OD600, basal, 24 h (AID 1177); conditions: OD600, 24 h, higher = more signal, called active from +8 up or from −8 down;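 also: cultures grown under basal conditions with no added stressor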
# [15] = E. coli acrAB mutant growth effects, primary screen, E. coli filamentation inducers, strain DRC39, OD650, 24 h (AID 1178); conditions: higher = more signal, called active from +8 up or from −8 down;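 also: growth measured as culture turbidity by optical density at 650 nm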
# [16] = E. coli acrAB mutant growth effects, primary screen, E. coli filamentation inducers, strain DRC39, OD650, 48 h (AID 1179);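 also: screen aims at cell division blockers that make cells filament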; conditions: E. coli DRC39 delta-acrAB growth, higher = more signal, called active from +8 up or from −8 down
# [17] = RPMI8226 myeloma cell viability, profiling panel, resazurin fluorescence, basal, 24 h, PK04 Diversity Set (AID 1180); conditions: higher = more signal;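 also: RPMI8826 multiple myeloma cell line at 5000 cells per well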
# [18] = target: E3 ubiquitin-protein ligase XIAP (Homo sapiens) (UniProt P98170); assay: XIAP binders, primary screen, biophysical, small-molecule microarray, fluorescence 635 nm (AID 1181); conditions: small-molecule microarray binding, higher = more signal;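 also: score merges 667 nm emission and signal to noise over triplicate slides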
# E3 ubiquitin-protein ligase XIAP (Homo sapiens), sequence (P98170 whole entry, looked up): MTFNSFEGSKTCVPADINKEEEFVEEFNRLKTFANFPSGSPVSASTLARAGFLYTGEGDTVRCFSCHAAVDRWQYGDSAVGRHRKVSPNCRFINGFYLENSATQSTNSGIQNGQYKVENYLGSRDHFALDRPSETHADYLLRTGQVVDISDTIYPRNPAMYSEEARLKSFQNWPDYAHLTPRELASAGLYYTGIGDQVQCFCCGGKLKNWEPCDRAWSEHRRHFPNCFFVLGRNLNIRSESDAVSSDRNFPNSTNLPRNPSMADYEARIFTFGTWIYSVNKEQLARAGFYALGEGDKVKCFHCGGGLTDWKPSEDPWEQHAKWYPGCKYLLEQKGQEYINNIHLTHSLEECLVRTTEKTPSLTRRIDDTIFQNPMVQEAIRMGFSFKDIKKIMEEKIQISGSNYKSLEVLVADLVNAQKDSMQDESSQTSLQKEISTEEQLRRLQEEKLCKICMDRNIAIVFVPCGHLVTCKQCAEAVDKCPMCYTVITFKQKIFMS
# [19] = system: XIP peptide (Xip251-270) binding; assay: small-molecule binders of XIP peptide, primary screen, biochemical, small-molecule microarray, fluorescence 635/667 nm, 0.1 µg/mL protein (AID 1182); conditions: fluorescent protein binding, 635 nm, higher = more signal, called active from +8 up or from −8 down
# XIP peptide (Xip251-270) = assay: small-molecule binders of XIP peptide, primary screen, biochemical, small-molecule microarray, fluorescence 635/667 nm, 0.5 µg/mL protein (AID 1183); conditions: small-molecule microarray binding, fluorescence 635 nm; higher = more signal
SMILES,z-score [1],z-score [2],z-score [3],z-score [4],z-score [5],z-score [6],z-score [7],z-score [8],z-score [9],z-score [10],z-score [11],z-score [12],composite z-score [13],z-score [14],z-score [15],z-score [16],z-score [17],composite z-score [18],composite z-score [19],composite z-score (XIP peptide (Xip251-270))
COCCOC(=O)N1C(=O)[C@@]2(c3cc(C#CC4(O)CCCCCC4)ccc31)[C@H](c1ccccc1OCCO)N1[C@H](c3ccccc3)[C@H](c3ccccc3)OC(=O)[C@H]1[C@@H]2C(=O)Nc1nc2ccccc2s1,1.65,-0.133,-2.71,-4.28,-2.52,1.52 (inactive),-1.14,-0.807,0.611 (inactive),0.189,1.15 (inactive),-0.326 (inactive),0.764 (inactive),2.77 (inactive),-0.0438 (inactive),0.61 (inactive),-0.346,-0.0765,1.65 (inactive),0.649
CC(C)(C)OC(=O)CC[C@@]12N=C(c3ccc(OCCCO)cc3)O[C@@H]1c1ccccc1CN(Cc1ccccc1)C2=O,1.52,-1.46,-3.12,-4.06,0.528,0.547 (inactive),-1.2,-1.07,-0.624 (inactive),-0.232,1.13 (inactive),-3.4 (inactive),0.714 (inactive),3.15 (inactive),1.21 (inactive),0.199 (inactive),-2.12,0.286,-0.127 (inactive),0.687
NC(=O)NCC#Cc1ccc2c(c1)[C@]1(C(=O)N2)[C@H](c2ccc(OCCO)cc2)N2[C@H](c3ccccc3)[C@H](c3ccccc3)OC(=O)[C@H]2[C@@H]1C(=O)Nc1nc2ccccc2s1,1.17,-0.348,-0.285,1.55,-3.12,2.65 (inactive),-0.999,-1.68,0.641 (inactive),0.0219,1.44 (inactive),1.33 (inactive),-0.212 (inactive),3.21 (inactive),0.606 (inactive),0.681 (inactive),1.2,-0.0398,0.245 (inactive),-0.587
COc1ccc(C#Cc2ccc3c(c2)[C@]2(C(=O)N3)[C@H](c3ccc(O)cc3)N3[C@H](c4ccccc4)[C@H](c4ccccc4)OC(=O)[C@H]3[C@@H]2C(N)=O)cc1,1.39,-4.79,-3.41,-4.61,-2.81,-0.0696 (inactive),-1.32,-1.66,-1.62 (inactive),-0.424,-0.379 (inactive),-6.51 (inactive),0.255 (inactive),1.47 (inactive),0.277 (inactive),0.464 (inactive),-6.8,0.237,0.0982 (inactive),0.542
CC1CC/C=C\[C@H]2OC34C=CCN(C(C)C)C(=O)[C@H]3N(C(CO)C(C)C)C(=O)[C@@H]4C2C(=O)O1 (stereo not given in full),0.252,-0.0224,1.4,0.652,0.686,1.39 (inactive),-0.723,1.62,0.351 (inactive),0.788,-0.718 (inactive),1.15 (inactive),-1.87 (inactive),-0.488 (inactive),1.36 (inactive),1.46 (inactive),0.838,-0.194,0.0648 (inactive),-1.15
CCCCCCC#C[Si](O[C@H](c1ccccc1)c1cn(Cc2ccccc2)nn1)(C(C)C)C(C)C,0.28,-0.316,0.163,0.0412,6.57,2.09 (inactive),0.548,-0.198,4.71 (inactive),2.52,-0.382 (inactive),2.12 (inactive),0.337 (inactive),-0.486 (inactive),2.12 (inactive),1.36 (inactive),2.68,-0.0368,0.663 (inactive),-0.15
CC(C)N1C(=O)c2ccccc2[C@@H](C(=O)NCc2ccccc2)[C@@H]1c1ccc(CO)cc1,1.05,-0.179,-0.601,0.0541,0.617,-0.0455 (inactive),0.115,-0.251,1.05 (inactive),0.595,0.25 (inactive),1.51 (inactive),0.578 (inactive),1.49 (inactive),0.541 (inactive),0.169 (inactive),1.01,-0.0095,0.482 (inactive),-0.988
CO[C@H]1O[C@H](CO)[C@@H](OC(=O)CCc2ccccc2)[C@@H]2OC(=O)[C@H](Cc3ccccc3)C/C=C/C[C@@H](Cc3ccccc3)C(=O)O[C@@H]12,0.234,0.62,-0.0096,0.212,0.443,0.886 (inactive),0.12,0.119,1.43 (inactive),1.02,-2.53 (inactive),0.832 (inactive),-15.6 (active),-0.103 (inactive),1.19 (inactive),0.754 (inactive),0.884,-0.039,1.2 (inactive),-0.0342
NCCCCCCNC(=O)[C@@H]1C[C@@H]2C(=O)N[C@@H](Cc3ccccc3)C(=O)N2[C@@H]1c1ccc(O)cc1,1.09,-0.46,0.0892,-0.141,0.666,-0.386 (inactive),0.0478,0.188,1.19 (inactive),0.368,-1.77 (inactive),1.38 (inactive),0.687 (inactive),-0.509 (inactive),0.236 (inactive),0.476 (inactive),1.53,-0.305,0.208 (inactive),0.225
